Results on 90 compounds are retold here after PubChem BioAssay AID588493 (Sanford-Burnham Center for Chemical Genomics, 2011).

The campaign covered roughly 360,000 compounds. About 2,100 (0.58%) were called active.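 How the source made its calls: active means inhibition at 20 µM, scaled to each plate's controls, above about 33% (limit read from the data); inactive means the rest.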 This excerpt belongs to a sample that is enriched for actives.

The target of this assay is 26S proteasome non-ATPase regulatory subunit 14 (Homo sapiens) (UniProt O00487). The assay is described as follows: Rpn11 (PSMD14) deubiquitinase inhibitors, primary screen, biochemical, fluorescence polarization, uHTS (AID 588493). Particulars: human 26S proteasome, Ub4-pepOG fluorescence polarization; at 20 µM; stronger effect = higher value; 20S core pre-blocked with epoxomicin. For orientation: In fluorescence polarisation assays a small probe gives low polarisation when free and higher when bound to something large.
Sequence of 26S proteasome non-ATPase regulatory subunit 14 (Homo sapiens) (O00487 whole entry, looked up): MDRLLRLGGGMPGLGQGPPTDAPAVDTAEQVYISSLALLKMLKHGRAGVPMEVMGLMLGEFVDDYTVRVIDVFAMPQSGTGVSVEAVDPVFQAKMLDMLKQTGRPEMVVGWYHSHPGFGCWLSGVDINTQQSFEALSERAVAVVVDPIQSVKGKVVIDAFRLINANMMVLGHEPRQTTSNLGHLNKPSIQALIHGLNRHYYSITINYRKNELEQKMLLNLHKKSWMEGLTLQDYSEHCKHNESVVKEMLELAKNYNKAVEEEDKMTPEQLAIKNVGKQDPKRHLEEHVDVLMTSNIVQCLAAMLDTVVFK
As a reminder, the inhibition is the drop in the measured response relative to a control, in per cent. Regarding `O=C1N=C(N2CCc3ccccc3C2)S/C1=C\c1ccc(O)cc1`, the inhibition was -9.2% (inactive).
On to `Cc1ccc(C2CCN(C(=S)Nc3cccc(Cl)c3)C2)cc1` (stereo not given), for which the inhibition is -2.1% (inactive).
`Cc1nc2ccc(C(=O)N3CCSCC3)cc2s1`: the inhibition is 93.1% (active).
The result for `Cc1ccc(S(=O)(=O)N2C[C@H]3C(=O)C[C@@H](c4cccc5ccccc45)N(S(=O)(=O)c4ccc(C)cc4)[C@H]3C[C@H]2c2ccc(Cl)cc2)cc1` reads -1.4% (inactive); that for `O=C(/C=C/c1cccs1)c1cc(Cl)ccc1OC(=O)N1CCOCC1`, 1.7% (inactive); that for `O=C(NCc1ccccc1Cl)C1CCN(S(=O)(=O)c2cccc3nonc23)CC1`, 4.7% (inactive).
On to `CC(=O)/C(=N\Nc1ccc(Cl)cc1Cl)Sc1cccc2cccnc12`, for which the inhibition is 78.5% (active).
For `CC(=O)O[C@H]1c2ccccc2-c2ccccc2[C@@H]1OC(C)=O` the value was -2.7% (inactive); for `Cc1cccc(N(C(=O)c2sc(C)nc2C)C(C(=O)NCC2CCCO2)c2ccccc2)c1` (stereo not given), -7.9% (inactive).
In the case of `COC(=O)[C@H](C(C)C)n1c(C)c(C(C)=O)c(C(C)=O)c1C`, the inhibition was 3.5% (inactive).
The result for `CC(C)C(NC(=O)c1cccc(S(=O)(=O)N2CCOCC2)c1)C(=O)NCCc1ccccn1` (stereo not given) reads -2.1% (inactive); that for `CC(C)c1ccc(C=NNc2ccc([N+](=O)[O-])cn2)cc1`, 3.1% (inactive).
In the case of `CS(=O)(=O)c1ccc(C(=O)OCC(=O)NNC(=O)COc2ccc(Cl)cc2)cc1`, the inhibition was 22.5% (inactive).
For `COc1ccc(CNC(=O)C(C)n2nc(C)c3c(C)n(-c4ccccc4)nc3c2=O)c(OC)c1` (stereo not given) the value was 0% (inactive); for `CCOc1ccc(NC(=O)c2cccc3c2C(=O)N(CC2CCCO2)C3)cc1` (stereo not given), -0.9% (inactive); for `CC(=NCc1ccc2c(c1)OCO2)C1=C(O)c2ccccc2C1=O`, -6.8% (inactive).
With `CCOC(=O)CSc1nnc(CNC(=O)Cc2ccccc2)n1-c1ccccc1OC`, the inhibition is 0.1% (inactive).
`CN1CCNC(=O)C1CC(=O)N1CC=C(c2ccc(F)cc2)CC1` (stereo not given): the inhibition was -2.3% (inactive).
The result for `O=C(COC(=O)c1n[nH]c2ccccc12)Nc1ccccc1Br` reads 0.1% (inactive); that for `CCC(=C/c1sc2ccc3ccccc3c2[n+]1C)/C=C1\Sc2ccc3ccccc3c2N1C`, 70% (active).
Regarding `Cc1cccc(Nc2ccccc2C(=O)NCc2ccco2)c1C`, the inhibition is 0.1% (inactive).
Turning to `CCOC(=O)C(=O)Nc1nc(-c2ccccc2)c(CC)s1`, the inhibition was 3.6% (inactive).
The result for `Cc1nc2nc(COc3ccccc3)[nH]n2c(=O)c1C` reads 3.7% (inactive).
As for `CC(=O)CSc1nc(CCc2ccccc2)c(C#N)c(=O)[nH]1`, the inhibition is -4.6% (inactive).
For `CCc1c(C)[nH]c(=S)c(C#N)c1C`, the inhibition was -1.9% (inactive).
On to `COc1ccc(Cl)cc1NC(=O)COC(=O)c1ccc(Br)o1`, for which the inhibition is -3.1% (inactive).
For `Cc1c(-c2ccccc2)cn2c1-c1ccc(C)n1CC2`, the inhibition was 44.5% (active).
On to `CCOc1ccc(NC(=O)c2ccc(NC(=O)COC(=O)c3ccc(NC(=O)CC#N)cc3)cc2)cc1`, for which the inhibition was 128% (active).
For `CCOC(=O)CN(C(=O)COc1nc(C)cc(C)c1C#N)c1ccc(Cl)cc1` the value was 1.3% (inactive); for `O=C1NC(=O)C2C1C(c1ccc([N+](=O)[O-])cc1)=NN2Cc1ccccc1` (stereo not given), 50.8% (active).
On to `CCc1ccc(NC(=O)CS(=O)CC(=O)NCCCc2ccccc2)cc1` (stereo not given), for which the inhibition is 43.6% (active).
For the compound `CC(=O)N(O)CCCCCNC(=O)CCC(=O)N(O)CCCCCNC(=O)CCC(=O)N(O)CCCCCNC(=O)CCC(=O)O`, the inhibition is -7% (inactive).
For the compound `COCC(=O)N1CCCC(C(=O)c2ccc(C(F)(F)F)cc2)C1` (stereo not given), the inhibition was -0.9% (inactive).
Turning to `CCOc1ncccc1C(=O)OCC(=O)Nc1cccc(S(=O)(=O)N2CCCCCC2)c1`, the inhibition was 1.7% (inactive).
The result for `COCCNC(=S)N/N=C/c1c(C)[nH]c2ccccc12` reads 17% (inactive).
For `Cc1cc(C)c(-c2csc(NC(=O)CCCc3nc4ccccc4c(=O)[nH]3)n2)c(C)c1` the value was 8.9% (inactive); for `CC(=O)c1sc(N/N=C/c2ccc(C(C)C)cc2)nc1C`, 42.3% (active).
Turning to `CCOc1ccc(-n2c(SCC(=O)Nc3cc(C(=O)O)ccc3Cl)nc3ccccc3c2=O)cc1`, the inhibition is 2.7% (inactive).
With `O=C(NCc1nnnn1-c1ccc(Cl)cc1)c1ccc([N+](=O)[O-])o1`, the inhibition was -0.3% (inactive).
For the compound `CC(O)c1nc2ccccc2n1Cc1ccc([N+](=O)[O-])cc1` (stereo not given), the inhibition was 1.9% (inactive).
`Fc1ccc(CNc2nc3ccccc3n3nnnc23)cc1`: the inhibition was -38.7% (inactive).
Regarding `O=[N+]([O-])c1ccccc1Nc1ccc(O)cc1`, the inhibition was 0.3% (inactive).
As for `CC(=O)N1CCN(Cc2cc(=O)oc3cc(C)ccc23)CC1`, the inhibition is 9.9% (inactive).
`COc1ccc(-c2cn(-c3ccc(C)cc3)c(=O)n2CC(=O)Nc2ccc(OC)c(OC)c2)cc1`: the inhibition was 6.4% (inactive).
For the compound `COC(=O)[C@]1(C)CCC[C@@]2(C)C3CC[C@]4(OC(C)=O)C[C@@]3(CCC21)CC4=NO` (stereo not given in full), the inhibition was 0.3% (inactive).
In the case of `CCS(=O)(=O)c1ccc(-c2cccc(NC(=O)c3ccc(Br)o3)c2)nn1`, the inhibition was -4.8% (inactive).
For the compound `CCNC(=S)Nc1ccc2c(c1)c(=O)n(C)n2Cc1ccc(Cl)cc1`, the inhibition was 8.6% (inactive).
In the case of `O=S(=O)(c1cccc(S(=O)(=O)N2CCC(n3nnc4ccccc43)CC2)c1)N1CCCCC1`, the inhibition was 4.9% (inactive).
On to `Cc1ccc(Nc2nnc(SC(C)C(=O)NC3CC3)s2)cc1` (stereo not given), for which the inhibition was 4.1% (inactive).
Take `Cc1nnc(N/N=C/c2ccccn2)[nH]c1=O`: the inhibition was 6.9% (inactive).
For the compound `COc1ccc(C2c3[nH]c4ccccc4c3C[C@H]3C(=O)N(CC(C)C)CC(=O)N23)c(OC)c1` (stereo not given in full), the inhibition was -8.2% (inactive).
For `O=C(CCS(=O)(=O)c1ccc(Br)cc1)NCCc1ccc(Cl)cc1` the value was -2.9% (inactive); for `Cc1ccc(-c2nnc(-c3ccc(NC(=O)c4cccs4)cc3)o2)cc1`, 149% (active).
For the compound `CSc1nccc(NC(=O)c2ccc(C(C)(C)C)cc2)n1`, the inhibition was 0.3% (inactive).
On to `O=c1c2ccccc2ncn1CCc1ccncc1`, for which the inhibition is 1.2% (inactive).
As for `Cc1nc2ccc(NC(=O)C3CCCCC3)cc2s1`, the inhibition is -1.1% (inactive).
With `O=C(Nc1ccc(-c2cscn2)cc1)C1CCCN(Cc2ccc(CO)o2)C1` (stereo not given), the inhibition was -1.3% (inactive).
As to `CCOC(=O)c1ccc(-n2c(CCC(=O)O)ccc2-c2ccccc2)cc1`, the inhibition was 1.9% (inactive).
For `OC(c1ccc(Cl)cc1)c1ncc(-c2ccc(Cl)cc2)[nH]1` (stereo not given) the value was -5.5% (inactive); for `O=C(CSc1nnc(-c2cccnc2)n1CCc1ccccc1)NCc1ccccc1`, -6.8% (inactive).
With `Cn1c(C(=O)N2CCC(C(N)=O)CC2)cc2c(=O)n(C)c3ccccc3c21`, the inhibition was -3.7% (inactive).
For the compound `COc1ccc(-c2nc3n(c2Br)CCC3)cc1`, the inhibition was 6.5% (inactive).
In the case of `Cc1ccc(NC(=O)Cn2c(C)csc2=O)cc1`, the inhibition was -0.6% (inactive).
Take `O=C(CSc1nc2ccccc2c(=O)[nH]1)Nc1nc(-c2ccc(Br)cc2)cs1`: the inhibition was 132% (active).
Turning to `COc1cccc(-c2nn(-c3ccccc3)cc2/C=C(\C#N)C(=O)NCCCn2ccnc2)c1`, the inhibition is 56% (active).
The result for `COc1ccc(N(CCC(=O)NCCc2ccccc2)S(=O)(=O)c2ccc(C)cc2C)cc1` reads 3.7% (inactive); that for `C=CCNC(=O)C1CC=CCC1C(=O)O` (stereo not given), 3.6% (inactive); that for `C/C(=N/Nc1nc(-c2ccccc2)c(CC(=O)O)s1)c1ccccc1`, 57.8% (active).
As for `COC(=O)c1c(NC(=O)CCN2CCOCC2)sc2c1CCCC2`, the inhibition is 6.6% (inactive).
For `C=CCc1cc(S(=O)(=O)c2ccc(O)c(CC=C)c2)ccc1O`, the inhibition is -1.3% (inactive).
In the case of `COC1=C/C(=C/c2c(N)n3nc(CC(=O)N4CCOCC4)sc3nc2=O)C=CC1=O`, the inhibition is 46.9% (active).
For `CCCCCCSc1ccc([C@@H]2[C@@H]3C(=O)N(CC)C(=O)[C@@H]3[C@]3(C(=O)OC)CCCCN23)cc1OC` the value was 15.9% (inactive).
For `COc1ccc(Cl)cc1N(CC(=O)N/N=C/c1ccc(OCC(N)=O)cc1)S(C)(=O)=O` the value was -5.6% (inactive); for `COc1cccc(/C=C(/CC(=O)Nc2ccc(N3CCOCC3)cc2)c2nc3ccccc3s2)c1`, 41.7% (active); for `CCCOC(=O)c1ccc(N2C(=O)c3ccccc3C2=O)cc1`, 0.9% (inactive).
`O=C(O)C1C2C=CC(O2)C1C(=O)NCCc1cccc(Cl)c1` (stereo not given): the inhibition is 1% (inactive).
For `CN(C)c1ccc(-n2cccc2/C=C2/SC(=Nc3ccc(F)cc3)NC2=O)cc1`, the inhibition was 44% (active).
In the case of `COc1cccc(NC(=O)CC(c2ccc(OC(C)C)cc2)c2ccccc2OC)c1` (stereo not given), the inhibition is -1.6% (inactive).
With `CN(C)C(=O)c1cccc(-c2cnc3sc(NCc4ccc5c(c4)OCO5)nn23)c1`, the inhibition is -1.9% (inactive).
With `COc1cccc(NC(=O)C(C)Oc2ccccc2)c1` (stereo not given), the inhibition was 112% (active).
For the compound `CSc1ccc(C#N)cc1NC(=O)c1cccc(Cl)c1`, the inhibition is 7.6% (inactive).
Take `Cc1nnc(N(Cc2ccco2)C(=O)c2ccno2)s1`: the inhibition was 15% (inactive).
Turning to `Cc1ccc(CCNC(=O)CN2C(=O)CSc3ccc(S(=O)(=O)N4CCOCC4)cc32)cc1`, the inhibition was -1.8% (inactive).
For `CCN1C(=O)[C@@H]2[C@@H](c3ccc(-c4ccccc4)cc3)N3CCCC[C@@]3(C(=O)OC)[C@@H]2C1=O` the value was 7% (inactive); for `CC(C)(C)NC(=O)COc1ccc(CNc2ccc3[nH]c(=O)[nH]c3c2)cc1`, -10.4% (inactive).
With `O=C(Nc1ccc(-c2nnc(-c3ccccc3)o2)cc1)c1ccc(Br)o1`, the inhibition was 56.9% (active).
The result for `Cc1c(CCC(=O)N[C@@H](CC(C)C)C(=O)O)c(=O)oc2c(C)c3oc4c(c3cc12)CCCC4` reads -8.5% (inactive); that for `O=C(Nc1c[nH]c(=O)[nH]c1=O)OCc1ccccc1`, -11.5% (inactive); that for `CCCCOC(=O)c1ccc(NC(c2ccc(C)cc2)P(=O)(OC)OC)cc1` (stereo not given), -3.9% (inactive).
For the compound `CC(=O)Nc1ccc(NC(=O)CSCc2cnn(-c3ccccc3)c2-n2cccc2)cc1`, the inhibition is -1.2% (inactive).
